PubChem BioAssay AID1159580 (chemical genetic matrix, 2015)
Out of some 5,500 compounds screened, about 2,000 (36%) were called active. Roughly 18% stayed inconclusive and do not appear here. Cut-off read from the data, not from the text of the source: active = normalized growth mostly below about 0.91 (no sharp cut-off); inconclusive = no clear call, values can overlap the other calls; inactive = mostly above about 0.92. Some of the results follow.

Test: chemical genetic growth profiling, strain panel (AID 1159580);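 note: tested at 20 µM; growth read once vehicle control cultures reached saturation at 30 °C; 1 = growth at the plate median or of vehicle wells; lower values mean less growth of the strain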
Settings: growth OD

Measured: normalized growth

CC(C)c1c(O)c(-c2cc3c(c(C(C)C)c2O)CCC2C(C)(C)CCC[C@]32C)cc2c1CCC1C(C)(C)CCC[C@]21C (some centres not stated)
inactive: S. cerevisiae deletion strains, locus YJR075W, strain HOC1, hits give low values 1.01 | S. cerevisiae deletion strains, locus YKL009W, strain mrt4, hits give low values 1.06 | S. cerevisiae deletion strains, locus YKL068W, hits give low values 1.01 | S. cerevisiae deletion strains, locus YKL085W, strain MDH1 (second series), hits give low values 1.07 | S. cerevisiae deletion strains, locus YKL085W, strain MDH1, hits give low values 1.07 | S. cerevisiae deletion strains, locus YKL160W, strain elf1, hits give low values 0.984 | S. cerevisiae deletion strains, locus YKL190W, strain CNB1, hits give low values 1.01 | S. cerevisiae deletion strains, locus YKR001C, strain vps1, hits give low values 1.03 | S. cerevisiae deletion strains, locus YKR026C, strain gcn3, hits give low values 0.993 | S. cerevisiae deletion strains, locus YKR091W, strain srl3, hits give low values 0.971 | S. cerevisiae deletion strains, locus YLL001W, strain dnm1, hits give low values 1.01 | S. cerevisiae deletion strains, locus YLL026W, hits give low values 0.997 | S. cerevisiae deletion strains, locus YLL041C, strain sdh2, hits give low values 1.02 | S. cerevisiae deletion strains, locus YLR027C, strain aat2, hits give low values 0.983 | S. cerevisiae deletion strains, locus YLR039C, strain RIC1, hits give low values 1.07 | S. cerevisiae deletion strains, locus YLR058C, strain SHM2, hits give low values 1.02 | S. cerevisiae deletion strains, locus YLR102C, strain apc9, hits give low values 1.02 | S. cerevisiae deletion strains, locus YLR113W, strain HOG1, hits give low values 0.996 | S. cerevisiae deletion strains, locus YLR221C, strain rsa3, hits give low values 1.02 | S. cerevisiae deletion strains, locus YLR258W, strain gsy2, hits give low values 0.974 | S. cerevisiae deletion strains, locus YLR262C, strain YPT6 (second series), hits give low values 0.987 | S. cerevisiae deletion strains, locus YLR262C, strain YPT6, hits give low values 1.05 | S. cerevisiae deletion strains, locus YLR268W, strain sec22, hits give low values 1.01 | S. cerevisiae deletion strains, locus YLR320W, strain mms22, hits give low values 1.02 | S. cerevisiae deletion strains, locus YLR330W, strain CHS5, hits give low values 1.01 | S. cerevisiae deletion strains, locus YLR342W, strain FKS1 (second series), hits give low values 1.04 | S. cerevisiae deletion strains, locus YLR342W, strain FKS1, hits give low values 0.99 | S. cerevisiae deletion strains, locus YLR357W, strain rsc2, hits give low values 0.976 | S. cerevisiae deletion strains, locus YLR370C, strain arc18, hits give low values 0.982 | S. cerevisiae deletion strains, locus YLR371W, strain rom2, hits give low values 1.02 | S. cerevisiae deletion strains, locus YLR384C, strain iki3, hits give low values 0.972 | S. cerevisiae deletion strains, locus YLR418C, strain cdc73, hits give low values 1.01 | S. cerevisiae deletion strains, locus YML016C, strain PPZ1, hits give low values 1.02 | S. cerevisiae deletion strains, locus YML032C, strain rad52, hits give low values 1.03 | S. cerevisiae deletion strains, locus YML120C, strain ndi1, hits give low values 1 | S. cerevisiae deletion strains, locus YML124C, strain tub3, hits give low values 1.01 | S. cerevisiae deletion strains, locus YMR058W, strain fet3, hits give low values 0.982 | S. cerevisiae deletion strains, locus YMR078C, strain ctf18, hits give low values 1.01 | S. cerevisiae deletion strains, locus YMR125W, strain sto1, hits give low values 0.968 | S. cerevisiae deletion strains, locus YMR129W, hits give low values 0.98 | S. cerevisiae deletion strains, locus YMR205C, strain PFK2, hits give low values 0.973 | S. cerevisiae deletion strains, locus YMR223W, strain ubp8, hits give low values 1.03 | S. cerevisiae deletion strains, locus YMR231W, strain pep5, hits give low values 1.04 | S. cerevisiae deletion strains, locus YMR263W, strain SAP30, hits give low values 1.02 | S. cerevisiae deletion strains, locus YMR307W, strain GAS1, hits give low values 1.03 | S. cerevisiae deletion strains, locus YNL067W, strain RPL9B, hits give low values 1.02 | S. cerevisiae deletion strains, locus YNL071W, strain lat1, hits give low values 0.995 | S. cerevisiae deletion strains, locus YNL128W, strain TEP1, hits give low values 1.01 | S. cerevisiae deletion strains, locus YNL153C, strain GIM3, hits give low values 0.998 | S. cerevisiae deletion strains, locus YNL183C, strain NPR1, hits give low values 0.946 | S. cerevisiae deletion strains, locus YNL209W, strain ssb2, hits give low values 0.986 | S. cerevisiae deletion strains, locus YNL233W, strain BNI4, hits give low values 0.999 | S. cerevisiae deletion strains, locus YNL248C, strain rpa49, hits give low values 0.953 | S. cerevisiae deletion strains, locus YNL250W, strain rad50, hits give low values 1.02 | S. cerevisiae deletion strains, locus YNL271C, strain bni1, hits give low values 1.03 | S. cerevisiae deletion strains, locus YNL298W, strain CLA4, hits give low values 1.03 | S. cerevisiae deletion strains, locus YNL307C, strain MCK1, hits give low values 1.04 | S. cerevisiae deletion strains, locus YNL322C, strain KRE1 (second series), hits give low values 0.963 | S. cerevisiae deletion strains, locus YNL322C, strain KRE1, hits give low values 1.02 | S. cerevisiae deletion strains, locus YNR049C, strain mso1, hits give low values 0.963 | S. cerevisiae deletion strains, locus YNR052C, strain pop2, hits give low values 1.02 | S. cerevisiae deletion strains, locus YOL006C, strain TOP1, hits give low values 1.06 | S. cerevisiae deletion strains, locus YOL012C, strain htz1 0.995 | S. cerevisiae deletion strains, locus YOL147C, strain pex11, hits give low values 1.01 | S. cerevisiae deletion strains, locus YOR001W, strain rrp6, hits give low values 1.02 | S. cerevisiae deletion strains, locus YOR061W, strain CKA2, hits give low values 1.02 | S. cerevisiae deletion strains, locus YOR069W, strain VPS5, hits give low values 1.01 | S. cerevisiae deletion strains, locus YOR070C, strain gyp1, hits give low values 0.989 | S. cerevisiae deletion strains, locus YOR080W, strain dia2, hits give low values 0.953 | S. cerevisiae deletion strains, locus YOR083W, strain WHI5, hits give low values 0.997 | S. cerevisiae deletion strains, locus YOR106W, strain vam3, hits give low values 0.985 | S. cerevisiae deletion strains, locus YOR136W, strain idh2, hits give low values 1.01 | S. cerevisiae deletion strains, locus YOR144C, strain elg1, hits give low values 1.01 | S. cerevisiae deletion strains, locus YOR184W, strain ser1, hits give low values 1.04 | S. cerevisiae deletion strains, locus YOR231W, strain MKK1, hits give low values 0.958 | S. cerevisiae deletion strains, locus YOR265W, strain rbl2, hits give low values 1 | S. cerevisiae deletion strains, locus YOR270C, strain vph1, hits give low values 1 | S. cerevisiae deletion strains, locus YOR290C, strain snf2, hits give low values 0.957 | S. cerevisiae deletion strains, locus YOR316C, strain cot1, hits give low values 1.02 | S. cerevisiae deletion strains, locus YPL051W, strain arl3, hits give low values 0.999 | S. cerevisiae deletion strains, locus YPL055C, strain LGE1, hits give low values 1.02 | S. cerevisiae deletion strains, locus YPL078C, strain atp4, hits give low values 0.986 | S. cerevisiae deletion strains, locus YPL106C, strain sse1, hits give low values 0.948 | S. cerevisiae deletion strains, locus YPL240C, strain hsp82, hits give low values 0.996 | S. cerevisiae deletion strains, locus YPL241C, strain CIN2, hits give low values 1.02 | S. cerevisiae deletion strains, locus YPL256C, strain CLN2, hits give low values 0.949 | S. cerevisiae deletion strains, locus YPR119W, strain clb2, hits give low values 1.01 | S. cerevisiae deletion strains, locus YPR141C, strain kar3, hits give low values 1.02 | S. cerevisiae deletion strains, locus YPR163C, strain tif3, hits give low values 1.01 | S. cerevisiae deletion strains, locus YPR167C, strain met16, hits give low values 1.02 | S. cerevisiae deletion strains, strain wtn01, hits give low values 1.02 | S. cerevisiae strains, strain wild type, hits give low values 1.02
